Calls of active or inactive are those of the source. The calls were made as follows: active = hit-call score of the fitted dose curve at least 0.9, where 1 is the maximum; inactive = score below 0.9.
Assays:
[1] = read-out: Plasminogen activator inhibitor-1 (PAI1), SERPINE1 (gene 5054); assay: BSK_hDFCGF_PAI1: BioMAP Diversity Plus: hDFCGF Assay for Plasminogen activator inhibitor-1 (PAI1) Biomarker Activity (AID 2283066); conditions: primary human foreskin fibroblasts; actives raise or lower the signal
Method in brief: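 Human foreskin fibroblasts in the hDFCGF system were dosed with compound for 24 h; PAI-1 was quantified by ELISA. Bidirectional curve fitting used DMSO as negative control and baseline.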

[2] = read-out: Intercellular Adhesion Molecule 1 (ICAM1), ICAM1 (gene 3383); assay: BSK_KF3CT_ICAM1: BioMAP Diversity Plus: KF3CT Assay for Intercellular Adhesion Molecule 1 (ICAM1) Biomarker Activity (AID 2283067); conditions: primary human keratinocytes with fibroblasts; actives raise or lower the signal
Method in brief: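 Bidirectional curve fitting against a DMSO baseline was applied to ICAM-1 ELISA signal from primary human skin co-cultures harvested 24 h after treatment, with SRB staining of parallel wells for overt cytotoxicity.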

[3] = BSK_KF3CT_SRB: Viability Assessment in the BioMAP Diversity Plus: KF3CT Assay (AID 2283069); conditions: primary human keratinocytes with fibroblasts;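 also: total protein by sulforhodamine B staining as a cytotoxicity measure; read 24 h after compound addition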
Method in brief: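 Human primary keratinocyte plus foreskin fibroblast co-culture exposed to chemicals for 24 h. Total protein measured by 0.1% sulforhodamine B staining after 10% TCA fixation, read at 560 nm; bidirectional fitting versus DMSO baseline.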

[4] = read-out: Interleukin-1 alpha (IL1a), IL1A (gene 3552); assay: BSK_KF3CT_IL1a: BioMAP Diversity Plus: KF3CT Assay for Interleukin-1 alpha (IL1a) Biomarker Activity (AID 2283070); conditions: primary human keratinocytes with fibroblasts; actives raise or lower the signal
Method in brief: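 Human keratinocyte plus foreskin fibroblast primary co-culture, sampled 24 h after chemical dosing. IL-1a measured by ELISA; responses fitted bidirectionally against DMSO baseline (negative control), so gain or loss of signal both count.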

[5] = read-out: TIMP metallopeptidase inhibitor 2 (TIMP2), TIMP2 (gene 7077); assay: BSK_KF3CT_TIMP2: BioMAP Diversity Plus: KF3CT Assay for TIMP metallopeptidase inhibitor 2 (TIMP2) Biomarker Activity (AID 2283071); conditions: primary human keratinocytes with fibroblasts; actives raise or lower the signal
Method in brief: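 Human primary keratinocyte/foreskin fibroblast co-culture dosed with chemical and sampled at 24 h. TIMP-2 levels quantified by ELISA; bidirectional fitting against DMSO negative control as baseline.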

[6] = read-out: Transforming growth factor beta 1 (TGFb1), TGFB1 (gene 7040); assay: BSK_KF3CT_TGFb1: BioMAP Diversity Plus: KF3CT Assay for Transforming growth factor beta 1 (TGFb1) Biomarker Activity (AID 2283072); conditions: primary human keratinocytes with fibroblasts; actives raise or lower the signal
Method in brief: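 Human keratinocyte plus foreskin fibroblast primary co-culture, dosed with chemical for 24 h. TGF-b1 quantified by ELISA. Activity fitted bidirectionally against DMSO negative control as baseline.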

[7] = read-out: Matrix Metallopeptidase 9 (MMP9), MMP9 (gene 4318); assay: BSK_KF3CT_MMP9: BioMAP Diversity Plus: KF3CT Assay for Matrix Metallopeptidase 9 (MMP9) Biomarker Activity (AID 2283074); conditions: primary human keratinocytes with fibroblasts; actives raise or lower the signal;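 as to AC50: MMP9 protein level quantified by ELISA in the co-culture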
Method in brief: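 Keratinocyte plus foreskin fibroblast human primary skin co-culture was dosed with chemical and MMP-9 was quantified by ELISA 24 h later. Bidirectional curve fitting used DMSO as negative control and activity baseline.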

[8] = read-out: urokinase plasminogen activator (uPA), PLAU (gene 5328); assay: BSK_KF3CT_uPA: BioMAP Diversity Plus: KF3CT Assay for urokinase plasminogen activator (uPA) Biomarker Activity (AID 2283075); conditions: primary human keratinocytes with fibroblasts; actives raise or lower the signal
Method in brief: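 Human keratinocyte plus foreskin fibroblast primary co-culture exposed to chemical for 24 h. uPA levels were quantified by ELISA, and activity was fitted bidirectionally against a DMSO negative-control baseline.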

CD40, CD40 (gene 958) = assay: BSK_LPS_CD40: BioMAP Diversity Plus: LPS Assay for CD40 Biomarker Activity (AID 2283076); conditions: primary human HUVEC with PBMC; actives raise or lower the signal
Method in brief: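 Using a multiplexed primary human co-culture (umbilical vein endothelium plus PBMC), CD40 was read by ELISA 24 h after dosing, with cytotoxicity tracked by sulforhodamine B staining of parallel cultures and activity fitted bidirectionally versus DMSO.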

[9] = read-out: E-selectin (Homo sapiens) (UniProt P16581); assay: BSK_LPS_Eselectin: BioMAP Diversity Plus: LPS Assay for Eselectin Biomarker Activity (AID 2283077); conditions: primary human HUVEC with PBMC; actives raise or lower the signal
Method in brief: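 Dose chemical onto LPS-driven HUVEC/PBMC co-culture; after 24 h, run ELISA for E-selectin; fit up- and down-going responses relative to DMSO control.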

[10] = read-out: Interleukin-8 (IL8), CXCL8 (gene 3576); assay: BSK_LPS_IL8: BioMAP Diversity Plus: LPS Assay for Interleukin-8 (IL8) Biomarker Activity (AID 2283078); conditions: primary human HUVEC with PBMC; actives raise or lower the signal
Method in brief: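 In this LPS system, chemical-treated human umbilical vein endothelium/PBMC co-cultures were harvested at 24 h for IL-8 ELISA.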

[11] = BSK_LPS_SRB: Viability Assessment in the BioMAP Diversity Plus: LPS Assay (AID 2283079); conditions: primary human HUVEC with PBMC;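 also: total protein by sulforhodamine B absorbance as a cytotoxicity measure; measured one day after compound addition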
Method in brief: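 Cytotoxicity endpoint in human endothelial–PBMC co-culture: 24 h exposure, then SRB (0.1%) staining, 560 nm read.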

[12] = read-out: Interleukin-1 alpha (IL1a), IL1A (gene 3552); assay: BSK_LPS_IL1a: BioMAP Diversity Plus: LPS Assay for Interleukin-1 alpha (IL1a) Biomarker Activity (AID 2283080); conditions: primary human HUVEC with PBMC; actives raise or lower the signal
Method in brief: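 Primary human HUVEC and PBMC co-culture stimulated with LPS is dosed and harvested at 24 h. Both increases and decreases in ELISA-measured IL-1a are scored relative to DMSO.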

[13] = read-out: Monocyte Chemoattractant Protein-1 (MCP1), CCL2 (gene 6347); assay: BSK_LPS_MCP1: BioMAP Diversity Plus: LPS Assay for Monocyte Chemoattractant Protein-1 (MCP1) Biomarker Activity (AID 2283081); conditions: primary human HUVEC with PBMC; actives raise or lower the signal
Method in brief: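 Values derive from bidirectional fitting against DMSO of ELISA-measured MCP-1 in a human primary endothelial and mononuclear cell co-culture, 24 h after chemical addition under LPS activation.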

[14] = BSK_LPS_PGE2: BioMAP Diversity Plus: LPS Assay for Prostaglandin E2 (PGE2) Biomarker Activity (AID 2283082); conditions: primary human HUVEC with PBMC; actives raise or lower the signal;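 as to AC50: secreted prostaglandin E2 measured by ELISA in LPS-stimulated co-culture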
Method in brief: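 HUVEC plus PBMC co-culture stimulated with LPS; secreted PGE2 quantified by ELISA 24 h after chemical dosing. Activity fitted bidirectionally against DMSO as negative control and baseline; parallel SRB total-protein staining served as cytotoxicity check.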

[15] = read-out: Macrophage colony-stimulating factor (MCSF), CSF1 (gene 1435); assay: BSK_LPS_MCSF: BioMAP Diversity Plus: LPS Assay for Macrophage colony-stimulating factor (MCSF) Biomarker Activity (AID 2283083); conditions: primary human HUVEC with PBMC; actives raise or lower the signal
Method in brief: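 Bidirectional fit versus DMSO of ELISA-measured M-CSF in co-cultured human umbilical vein endothelial cells and PBMC, sampled 24 h after dosing.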

[16] = read-out: Tissue Factor, F3 (gene 2152); assay: BSK_LPS_TissueFactor: BioMAP Diversity Plus: LPS Assay for Tissue Factor Biomarker Activity (AID 2283084); conditions: primary human HUVEC with PBMC; actives raise or lower the signal
Method in brief: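 Read-out: CD142 ELISA, 24 h. System: LPS-driven human endothelial/PBMC co-culture. Analysis: up- or down-signal fitted against DMSO.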

[17] = read-out: Tumor necrosis factor (Homo sapiens) (UniProt P01375); assay: BSK_LPS_TNFa: BioMAP Diversity Plus: LPS Assay for Tumour Necrosis Factor alpha (TNFa) Biomarker Activity (AID 2283085); conditions: primary human HUVEC with PBMC; actives raise or lower the signal;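 as to AC50: TNFa protein level quantified by ELISA in the co-culture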
Method in brief: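 Human umbilical vein endothelial cells co-cultured with PBMC were exposed to test chemical and TNFa measured by ELISA 24 h after dosing. Bidirectional curve fitting was done relative to DMSO as negative control and baseline.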

[18] = read-out: C-C motif chemokine 2 (Homo sapiens) (UniProt P13500); assay: BSK_KF3CT_MCP1: BioMAP Diversity Plus: KF3CT Assay for Monocyte Chemoattractant Protein 1 (MCP1/CCL2) Biomarker Activity (AID 2283073); conditions: primary human keratinocytes with fibroblasts; actives raise or lower the signal
Method in brief: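 Biomarker MCP-1 is measured by ELISA in primary human keratinocytes co-cultured with foreskin fibroblasts, 24 h after chemical treatment; DMSO serves as the negative control and activity baseline.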

Measured: AC50

E-selectin (Homo sapiens), sequence (P16581 whole entry, looked up): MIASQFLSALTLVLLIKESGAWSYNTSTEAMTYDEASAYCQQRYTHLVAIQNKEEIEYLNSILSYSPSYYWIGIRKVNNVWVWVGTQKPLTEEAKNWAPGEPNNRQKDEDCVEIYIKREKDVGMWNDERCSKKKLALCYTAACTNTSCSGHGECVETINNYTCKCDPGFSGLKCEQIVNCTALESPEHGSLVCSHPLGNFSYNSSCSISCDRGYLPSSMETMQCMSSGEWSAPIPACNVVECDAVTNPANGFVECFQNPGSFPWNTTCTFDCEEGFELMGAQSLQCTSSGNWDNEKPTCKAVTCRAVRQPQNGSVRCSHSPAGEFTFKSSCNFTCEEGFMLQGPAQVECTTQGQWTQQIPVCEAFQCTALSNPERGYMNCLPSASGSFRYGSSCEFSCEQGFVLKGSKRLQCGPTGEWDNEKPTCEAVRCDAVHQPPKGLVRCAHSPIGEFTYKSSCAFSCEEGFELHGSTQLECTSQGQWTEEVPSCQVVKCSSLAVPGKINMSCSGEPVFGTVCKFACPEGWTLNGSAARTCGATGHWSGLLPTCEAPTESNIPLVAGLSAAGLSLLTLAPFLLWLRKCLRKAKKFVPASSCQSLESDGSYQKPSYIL
Tumor necrosis factor (Homo sapiens), sequence (P01375 whole entry, looked up): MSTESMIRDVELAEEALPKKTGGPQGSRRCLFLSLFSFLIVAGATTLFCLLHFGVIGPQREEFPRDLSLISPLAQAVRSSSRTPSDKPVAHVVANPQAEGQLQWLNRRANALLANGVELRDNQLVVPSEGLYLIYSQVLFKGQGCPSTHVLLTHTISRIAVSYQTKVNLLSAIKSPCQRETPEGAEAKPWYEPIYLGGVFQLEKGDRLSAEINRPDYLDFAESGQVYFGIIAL

[O-][Cl+]O
not listed: [18]
inactive: all other assays above

CN(C)c1ccccc1
not listed: [18]
inactive: all other assays above

Cc1ccc(N)c(N)c1
active: [7] 9.74 µM | [14] 20 µM | [15] 11.5 µM
not listed: [17] | [18]
inactive: all other assays above

CCCCCOC(=O)c1ccccc1C(=O)OCCCCC
active: CD40, CD40 (gene 958) 20 µM | [9] 31.7 µM | [10] 20 µM | [14] 17.7 µM | [15] 26.5 µM | [17] 20 µM
not listed: [11]
inactive: all other assays above

c1ccc2c(c1)-c1cccc3cccc-2c13
active: [7] 28.9 µM
not listed: [17] | [18]
inactive: all other assays above

COP(=S)(OC)SCN1C(=O)c2ccccc2C1=O
inactive: all assays above

Clc1ccc(Cl)c(Cl)c1
not listed: [17] | [18]
inactive: all other assays above

— PubChem BioAssay (EPA / NIEHS)
